“And” between values parts separate entries of the source, which are not always exact repeats. Equal values may be shown once. Records with an inconclusive call do not appear. A call without a number means that no potency is given here. A number with no mark means an inactive call. The source made the active and inactive calls. Unless noted, the call rests on the fitted dose curve; in most records, active means well fitted curve in the direction sought with a large enough effect; inconclusive means small, poorly fitted or top-dose-only effect, or another doubt; inactive means no such curve, though single readings can be large; an effect the other way counts as inactive or inconclusive.
Experiments:
[1] = target: Cellular tumor antigen p53 (Homo sapiens) (UniProt P04637); assay: Primary qHTS for small molecule compounds that upregulate eGFP-tagged delta133p53alpha (in N-terminal) cells. (AID 2060322); conditions: NCI-H358 eGFP-delta133p53alpha fluorescence, 24 h; activation: stronger effect = higher value; further: nearly all actives have a fitted effect of over 75% in size; further: potency means the concentration at half of the fitted maximal effect; on activation: series mostly up to about 56 µM
Procedure, shortened: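 NCI-H358 cells pre-induced 24 h with 10 ng/ml doxycycline to express N-terminal eGFP-delta133p53alpha, then dosed 24 h at 37C without doxycycline; fixed, Hoechst-stained, GFP intensity by laser scanning cytometry, normalized to DMSO (0%) and 57.5 uM 5-azacytidine (100%).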

[2] = target: Cellular tumor antigen p53 (Homo sapiens) (UniProt P04637); assay: Primary qHTS for small molecule compounds that upregulate eGFP-tagged delta133p53alpha (in C-terminal) cells. (AID 2060324); further: potency means the concentration at half of the fitted maximal effect
Procedure, shortened: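 NCI-H358 cells with doxycycline-inducible D133p53a-eGFP (C-terminal tag), pre-induced 24 h with 100 ng/ml doxycycline, plated 800/well in doxycycline-free medium and treated 24 h at 37 °C with compound titrations. Cells were then fixed and Hoechst-stained, and GFP intensity was read by laser scanning cytometry.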

[3] = target: Aldehyde dehydrogenase, mitochondrial (Homo sapiens) (UniProt P05091); assay: qHTS for Inhibitors of the Aldehyde Dehydrogenase Family (ALDH2) Validation screens (AID 2061302; active means well fitted inhibition curve with a large enough effect; title and protocol of this record describe different tests; further: potency means the concentration at half of the fitted maximal effect)
[4] = target: Retinaldehyde dehydrogenase 3 (Homo sapiens) (UniProt P47895); assay: qHTS for Inhibitors of the Aldehyde Dehydrogenase Family (ALDH1A3) Validation screen (AID 2061312); further: nearly all actives have a fitted effect of over 45% in size

Sequence of Cellular tumor antigen p53 (Homo sapiens) (P04637 whole entry, looked up): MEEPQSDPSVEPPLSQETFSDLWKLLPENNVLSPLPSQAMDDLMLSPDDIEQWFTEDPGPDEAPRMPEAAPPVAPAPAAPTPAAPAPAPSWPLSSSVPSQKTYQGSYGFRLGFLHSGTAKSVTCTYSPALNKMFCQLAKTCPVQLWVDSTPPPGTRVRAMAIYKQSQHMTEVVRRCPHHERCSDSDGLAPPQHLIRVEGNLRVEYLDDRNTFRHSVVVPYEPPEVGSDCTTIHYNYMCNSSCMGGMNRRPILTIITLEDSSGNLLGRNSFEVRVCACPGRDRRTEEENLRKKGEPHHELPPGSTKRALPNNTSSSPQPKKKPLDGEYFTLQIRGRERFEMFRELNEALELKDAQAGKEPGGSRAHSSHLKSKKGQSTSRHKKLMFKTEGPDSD

Row | SMILES | activation [1] | Potency [2] | Potency [3] | Potency [4] | Potency [1]
1 | NCC1OC(O[C@H]2[C@H](O)[C@@H](OC3C(O)C(N)CC(N)C3OC3OC(CO)C(O)C(O)C3N)O[C@@H]2CO)C(N)C(O)C1O (some centres undefined) | 6.76% | inactive | inactive | inactive | –
2 | CCCC(=O)NCCc1c2n(c3ccc(OC)cc13)CCCc1ccccc1-2 | -45.5% | inactive | inactive | inactive | –
3 | C[C@]12CC[C@@H]3c4ccc(O)cc4CC[C@H]3[C@@H]1CCC2=O | 11.7% | inactive | inactive | inactive | –
4 | O=c1[nH]c2cc(C(F)(F)F)ccc2n1-c1cc(C(F)(F)F)ccc1O | -56.6% | inactive | inactive | inactive | –
5 | CCCn1c(=O)c(C)cn2nc(N)nc12 | -37.9% | inactive | inactive | inactive | –
6 | CN(C)CCC=C1c2ccccc2CCc2ccccc21 | -12.6% and -30.9% | inactive | inactive | inactive | –
7 | CSc1nc(N)c2ncn([C@@H]3O[C@H](COP(=O)(O)OP(=O)(O)OP(=O)(O)O)[C@@H](O)[C@H]3O)c2n1 | 7.61% | inactive | inactive | inactive | –
8 | Nc1ncnc2c1ncn2[C@@H]1O[C@H](COP(=O)(O)CP(=O)(O)OP(=O)(O)O)[C@@H](O)[C@H]1O | 7.87% | inactive | inactive | inactive | –
9 | CC(C)(C)c1ccc(/C=C/C(=O)Nc2ccc3c(c2)OCCO3)cc1 | -15.3% | inactive | inactive | inactive | –
10 | CC(N)(Cc1ccc(O)cc1)C(=O)O (centres undefined) | -18.1% | inactive | inactive | inactive | –
11 | N#CC(C#N)=C(N)/C(C#N)=C/c1ccc(O)cc1 | -15.2% | inactive | inactive | inactive | –
12 | CCN(CC)CCNC(=O)c1cc(S(C)(=O)=O)ccc1OC | -10% and -17.5% | inactive | inactive | inactive | –
13 | NCCNS(=O)(=O)c1cccc2c(Cl)cccc12 | -38% | inactive | inactive | inactive | –
14 | CN(C)CCOC(=O)COc1ccc(Cl)cc1 | -18.4% and -20.3% | inactive | inactive | inactive | –
15 | CN1CC(O)C(O)C(O)C1CO (centres undefined) | 9.95% | inactive | inactive | inactive | –
16 | COc1cc(Cc2cnc(N)nc2N)cc(OC)c1OC | -5.08% and -24.5% | inactive | inactive | inactive | –
17 | CCc1cccc2c3c([nH]c12)C(CC)(CC(=O)O)OCC3 (centres undefined) | -0.565% and -1.6% | inactive | inactive | inactive | –
18 | Cc1nc2c(OCc3ccccc3)cccn2c1CC#N | 7.44% | inactive | inactive | inactive | –
19 | NC(=Nc1ccccc1)NC(=O)c1nc(Cl)c(N)nc1N | -28.9% | inactive | inactive | inactive | –
20 | C[N+]1(C)CCC(OC(=O)C(c2ccccc2)c2ccccc2)CC1 | -16.4% | inactive | inactive | inactive | –
21 | NC(N)=N[C@@H](CCC(=O)O)C(=O)O | -4.46% | inactive | inactive | inactive | –
22 | C[C@]12C=CC(=O)C=C1CC[C@H]1[C@@H]3C[C@@H](O)[C@](O)(C(=O)CO)[C@@]3(C)C[C@H](O)[C@@]12F | 10.9% and -4.1% | inactive | inactive | inactive | –

Row | SMILES | activation [1] | Potency [2] | Potency [3] | Potency [4] | Potency [1]
23 | O=[N+]([O-])c1cccc2c(Br)[nH]nc12 | -55.3% | inactive | inactive | inactive | –
24 | Nc1ccc(S(=O)(=O)Nc2ccnn2-c2ccccc2)cc1 | 12.6% and 48.1% and -20.4% | inactive | inactive | inactive | –
25 | COc1ccc2c(c1)c(CC(=O)O)c(C)n2Cc1ccc(Cl)cc1 | -32.5% | inactive | inactive | inactive | –
26 | N[C@@H](Cc1cnc[nH]1)C(=O)O | 30.1% | inactive | inactive | inactive | –
27 | OC[C@H]1O[C@@H](n2cnc3cncnc32)[C@H](O)[C@@H]1O | -14.1% | inactive | inactive | inactive | –
28 | NC(N)=NC(=O)Cc1c(Cl)cccc1Cl | -18.6% and -5.21% | inactive | inactive | inactive | –
29 | CC(=O)NNC(=O)N1Cc2ccccc2Oc2ccc(Cl)cc21 | -0.739% | inactive | inactive | inactive | –
30 | CC(C)C(=O)c1c(C(C)C)nn2ccccc12 | -13.4% and -31.4% | inactive | inactive | inactive | –
31 | CCN(Cc1ccncc1)C(=O)C(CO)c1ccccc1 (centres undefined) | 3.95% and 13.2% | inactive | inactive | inactive | –
32 | CN1C2CC(OC(=O)[C@H](CO)c3ccccc3)CC1C1OC12 (some centres undefined) | -3.28% | inactive | inactive | inactive | –
33 | O=C(CCSCc1ccco1)NNC(=O)N1Cc2ccccc2Oc2ccc(Cl)cc21 | 22% | inactive | inactive | inactive | –
34 | NCCSSCCN | 43.3% | inactive | inactive | inactive | –
35 | NCCCCC(=O)O | -27.1% | inactive | inactive | inactive | –
36 | O=P(O)(O)C(Cl)(Cl)P(=O)(O)O | -11.2% | inactive | inactive | inactive | –
37 | O=C1NC(=O)[C@@]2(CCOc3ccc(F)cc32)N1 | -3.95% and 3.53% | inactive | inactive | inactive | –
38 | CN1C2CCC1CC(OC(=O)c1c[nH]c3ccccc13)C2 (centres undefined) | -37.1% | inactive | inactive | inactive | –
39 | NCCCCN | 16% | inactive | inactive | inactive | –
40 | CN=C(N)NCCC[C@H](N)C(=O)O | -4.6% | inactive | inactive | inactive | –
41 | NCCS | -9.6% and 3.67% | inactive | inactive | inactive | –
42 | CC1(C)CCC=[N+]1[O-] | 8.43% | inactive | inactive | inactive | –
43 | NC(=O)CC[C@H](N)C(=O)O | 18.7% | inactive | inactive | inactive | –
44 | C[N+]1(C)C2CC(OC(=O)[C@H](CO)c3ccccc3)CC1C1OC12 (some centres undefined) | 4.68% and -6.58% | inactive | inactive | inactive | –

Row | SMILES | activation [1] | Potency [2] | Potency [3] | Potency [4] | Potency [1]
45 | Nc1ccc(CCNc2ncnc3c2ncn3C2OC(CO)C(O)C2O)cc1 (centres undefined) | -6.89% | inactive | inactive | inactive | –
46 | CN1C2CCCC1CC(NC(=O)c1nn(C)c3ccccc13)C2 (centres undefined) | -4.74% | inactive | inactive | inactive | –
47 | CC(=O)O[C@H]1Cc2ccccc2N(C(N)=O)c2ccccc21 | 5.86% | inactive | inactive | inactive | –
48 | NCCCNCCSP(=O)(O)O | 5.02% and 16.3% | inactive | inactive | inactive | –
49 | COC(=O)[C@@H](N)Cc1ccc(O)c(O)c1 | 2.51% and -29.9% | inactive | inactive | inactive | –
50 | N[C@H](CO)C(=O)O | 9.85% | inactive | inactive | inactive | –
51 | COC(=O)c1c(C)[nH]c(C)c1C(=O)c1ccccc1Cc1ccccc1 | -23.2% | inactive | inactive | inactive | –
52 | CC1CC2C3CCC4=CC(=O)C=C[C@]4(C)[C@@]3(F)[C@@H](O)C[C@]2(C)[C@@]1(O)C(=O)CO (some centres undefined) | -4.86% and -24.4% | inactive | inactive | inactive | –
53 | NC[C@@H]1O[C@H](c2ccccc2)Cc2c1ccc(O)c2O | 5.43% | inactive | inactive | inactive | –
54 | Clc1ccc(N2CCN(Cc3cc4ccccn4n3)CC2)cc1 | -21.6% | inactive | inactive | inactive | –
55 | COc1cccc(C(=O)NCCN2CCN(c3ccc(Cl)cc3)CC2)c1 | -34.4% | inactive | inactive | inactive | –
56 | CCN1CCCC1CNC(=O)c1cc(S(N)(=O)=O)ccc1OC (centres undefined) | 8% and -7.28% | inactive | inactive | inactive | –
57 | CCCCCCCC/C=C\CCCCCCCC(=O)NCCc1ccc(O)c(O)c1 | 9.28% | inactive | inactive | inactive | –
58 | CSc1ccccc1N1CCN(CCCCCC(=O)NC2CCCc3ccccc32)CC1 (centres undefined) | -61.7% | inactive | inactive | inactive | –
59 | COc1cc(C(O)CO)ccc1OS(=O)(=O)O (centres undefined) | 5.13% | inactive | inactive | inactive | –
60 | Nc1nc2[nH]c(=O)cnc2c(=O)[nH]1 | -25.1% | inactive | inactive | inactive | –
61 | Nc1ncnc2c1nc(Br)n2C1OC2COP(=O)(O)O[C@@H]2C1O (some centres undefined) | -6.56% | inactive | inactive | inactive | –
62 | Cc1ccc(S(=O)(=O)/C=C/C#N)cc1 | – | 30.1 µM (active) | 0.398 µM (active) | inactive | 30.1 µM (active)
63 | Cn1cnc2c(NCc3ccccc3)nc(NCCO)nc21 | -37% | inactive | inactive | inactive | –
64 | Nc1nc(SCc2ccc([N+](=O)[O-])cc2)c2ncn([C@@H]3O[C@H](CO)[C@@H](O)[C@H]3O)c2n1 | -3.28% | inactive | inactive | inactive | –
65 | O=C(O)c1cc(=O)cc(C(=O)O)[nH]1 | -16.3% | inactive | inactive | inactive | –
66 | CC(C)(NS(=O)(=O)c1ccc(Oc2ccc(F)cc2)cc1)C(=O)NO | -8.16% | inactive | inactive | inactive | –

Source: PubChem BioAssay (NCATS)
